Growth data for 40 compounds are collected here from PubChem BioAssay (NCI).

The panel holds about 83,000 compounds, 20% with a hit somewhere; the sample as a whole holds those more often.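 Single-dose data. Exposure time 48 hours. Values below 10 considered active.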 Values without a mark were called inactive. Active and inactive are the calls of the source.

For this experiment, the system named is HL-60(TB) leukemia. Kind of experiment: NCI-60 one-dose screen, 48 h (100 = growth as untreated, 0 = no growth, -100 = all killed). Conditions: 10 µM unless noted.
As for `CNCCCNc1nc2ccccc2c2c(=O)c3cc(Cl)ccc3sc12`, the growth is -55.2% (active).

In the case of `COc1ccc(C(=O)/C(=N/Nc2ccccc2)c2ccc(OC)cc2)cc1`, the growth was 88.4%.

`COc1ccc(-c2nn(-c3cccc(Cl)c3)cc2-c2cc(-c3ccccc3)[nH]c(=O)c2C#N)cc1`: the growth is 111%.

In the case of `O=c1oc2ccc(F)cc2c(=O)n1-c1ccc(Br)cc1F`, the growth was -45.3% (active).

For the compound `NS(=O)(=O)c1ccc(-c2cc(-c3nnc(SCC(=O)Nc4ccc(C(=O)/C=C/c5ccc(Cl)cc5)cc4)n3-c3ccccc3)c3ccccc3n2)cc1`, the growth is 92.2%.

For `C=CCn1c(SCC(=O)Nc2ccc(/C(C)=N/O)cc2)nnc1-c1cc(-c2ccc(S(N)(=O)=O)cc2)nc2ccccc12`, the growth was 7.74% (active).

On to `COc1cc(/C=C/c2cc(/C=C/c3ccc(O)c(OC)c3)n(C(=O)Nc3ccc(C)cc3)n2)ccc1O`, for which the growth is -28.2% (active).

With `CC(C)CN1CC(C(=O)Nc2ccc3c(c2)-c2ccccc2C3)CC1=O` (stereo not given), the growth is 91.7% [50 µM].

As to `CC1=C([Se]CC(OC(=O)[C@@H](CSSC(C)(C)C)NC(=O)C(C)(C)C)C(=O)NCCCCCC(=O)OCc2ccccc2)C(=O)c2ccccc2C1=O` (stereo not given in full), the growth is -24.4% (active).

As for `CNC(C)[C@H]1CCC2C3CC=C4C(=O)[C@@H](NC(=O)C=C(C)C)CC[C@]4(C)C3CC[C@@]21C` (stereo not given in full), the growth is -67% (active).

With `CCSc1sc(-c2ccc(C)cc2)nc1[P+](c1ccccc1)(c1ccccc1)c1ccccc1`, the growth was -47% (active).

As to `COc1cc(F)c(F)c(Nc2ccc(I)cc2F)c1NS(=O)(=O)C1(C[C@H](O)CO)CC1`, the growth is 23.9%.

On to `C=C(NC(=O)C(=C)NC(=O)c1csc(C2=NC3c4csc(n4)C4NC(=O)c5csc(n5)C(C(C)(O)C(C)O)NC(=O)C5CSC(=N5)C(=CC)NC(=O)C(C(C)O)NC(=O)c5csc(n5)C3(CC2)NC(=O)C(C)NC(=O)C(=C)NC(=O)C(C)NC(=O)C(C(C)CC)NC2C=Cc3c(C(C)O)cc(nc3C2O)C(=O)OC4C)n1)C(N)=O` (stereo not given), for which the growth is 3.83% (active).

Turning to `O=C(O)c1cccc(N/C=C/C(=O)c2cc3cc(Br)ccc3oc2=O)c1`, the growth was 99.8%.

For `C#CCOc1ccc2ncnc(NCc3cccc(NC(=O)CCl)c3)c2c1`, the growth is 19.5% [8.25 µM].

On to `CNC(=O)c1[nH]cc(-c2ccccc2)c1-c1cc(OC)c2c(c1OC)OCO2`, for which the growth is 93.3%.

With `COc1cc(NC(C)CCCN)c2ncccc2c1Sc1ccc(Cl)cc1` (stereo not given), the growth is 81.3%.

For the compound `Nc1ccc(Br)cn1`, the growth was 75.5%.

For `CC1=NN2C(=NC3=C(CCC/C3=C\c3ccc(Cl)cc3)C2c2ccc(Cl)cc2)S1` (stereo not given), the growth is 63.2%.

On to `C[C@@]1(CO)[C@H](O)CC[C@@]2(C)[C@H]1CC[C@H]1C[C@@H]3C[C@@]12CC[C@@]3(O)COC(=O)CN`, for which the growth was 3.18% (active).

On to `C=C1C(=O)O[C@H]2[C@H]1CC/C(COC(=O)C(=O)c1cn(C)c3ccc(OC)cc13)=C\CC[C@@]1(C)O[C@@H]21`, for which the growth was -38.7% (active).

On to `NC(CCCC(N)C(=O)c1ccccc1)C(=O)O` (stereo not given), for which the growth is 94.3%.

With `CCCCCCCCCCCCCCC(C(=O)OCC)C(=O)OCC`, the growth was 104%.

For `O=[N+]([O-])c1ccc(CO)cc1`, the growth is 96.7%.

For `O=[N+]([O-])c1cccc([I+]c2ccccc2)c1`, the growth was 37.9%.

For the compound `Cn1cccc1-c1nc2c3c(ccc2[nH]1)C(=O)c1ccccc1C3=O`, the growth was 82.3%.

Regarding `CCN1CCN(Cc2ccc(-c3cc4c(N[C@H](C)c5ccccc5)ncnc4[nH]3)cc2)CC1`, the growth was 14.5%.

As to `COc1ccc(NC(=O)/N=c2\oc3c(OC)cccc3cc2-c2cc3ccccc3[nH]2)cc1`, the growth is 142%.

With `CC(=O)[C@@H]1CC[C@]2(CO)CC[C@]3(C)[C@H](CC[C@@H]4[C@@]5(C)CCCNC(C)(C)[C@@H]5CC[C@]43C)[C@@H]12`, the growth was 136%.

For the compound `COC(=O)[C@@H](Cc1c[nH]c2ccccc12)NC(=O)[C@H](Cc1ccccc1)NCc1ccncc1`, the growth was 80.6%.

`O=C1Nc2ccccc2C1(c1c[nH]c2ccccc12)c1c[nH]c2ccccc12`: the growth is 77.8%.

`O=CNc1cc(Cl)cc(Cl)c1`: the growth is 93.2%.

Regarding `CNC(=O)NCC1OC(n2cnc3c(NC(=O)Nc4ccccc4)ncnc32)C(O[Si](C)(C)C(C)(C)C)C1CC(=O)N(C)OC` (stereo not given), the growth is -33.1% (active).

As to `CN(C)c1ccc(/C=C/c2c(F)cccc2F)cc1`, the growth is 98.8%.

Consider `COC(=O)c1oc2c(C(=O)/C=C/c3ccc(OC)cc3)c(OCCCN3CCCCC3)ccc2c1C`, for which the growth is -54.7% (active).

For the compound `CC(C)(C)c1ccc(OCCOC(=O)CBr)cc1`, the growth is 75.2%.

Consider `CC1(C)OC2[C@@H](CNC(=O)NC(=O)NC(=O)CI)O[C@@H](n3cnc4c(NC(=O)Nc5ccccc5)ncnc43)[C@H]2O1` (stereo not given in full), for which the growth is 77.2%.

Turning to `O=[N+]([O-])c1cnc(Sc2ccncn2)s1`, the growth was -20.2% (active).

With `COc1ccccc1/C=N/NC1=NC2C(N1)N(C)C(=O)N2C` (stereo not given), the growth is 107%.

Consider `CCNc1ccc2ccccc2c1N=Nc1ccc(N=Nc2ccccc2)cc1`, for which the growth was 108%.
